Bioassay records from PubChem.
Only some compounds are listed: those with a hit (about 5% of all), similar ones and a draw of the others.
VACV Venus inh = inhibitors of vaccinia virus (Venus reporter); Vaccinia virus Venus reporter expression, fluorescence; Potency, µM (highest dose often 36.5 µM), for inactives: at the highest dose activity change, negative = inhibition, most hits filed as inhibitors; 330,000 compounds, 0.46% hits; calls by dose curve; tested in A549 cells; further: potency means the concentration at half of the fitted maximal effect; nearly all actives have a fitted effect of over 30% in size
Tb PYK inh = T. brucei pyruvate kinase inhibition. TbPYK enzyme, Kinase-Glo Plus ATP luminescence, 45 min. Potency, µM (series often up to 76.8 µM), for the others: at the highest dose activity, negative = inhibition, actives largely listed as inhibitors. 410,000 compounds, 0.12% hits; further: potency means the concentration at half of the fitted maximal effect; nearly all actives have a fitted effect of over 50% in size
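Assay buffer: 50 mM TEA pH 7.2, 100 mM KCl, 10 mM MgCl2, 0.05% BSA, 0.01% Tween-20. Pyruvate kinase from T. brucei plus substrate met compound, then ADP (130 uM final). Luminescence was read post 45 min RT.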
HCMV inh = blocks human cytomegalovirus replication; HFF cells, HCMV-luciferase reporter, 72 h; active compounds read low; activity change, negative = inhibition, % at 57.5 µM; 410,000 compounds, 4.5% hits; AID 1259415; in the data active means activity change below about -60%; inconclusive means no clear call, values can overlap the other calls; inactive means above about -39%
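Two-dose cell screen: HFF monolayers treated with compounds and infected with luciferase-expressing HCMV at 1 PFU/cell, 72 h at 37C, then lysed for luciferase measurement.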
Vaccinia mCherry = inhibitors of vaccinia virus infection (mCherry reporter signal). Vaccinia virus mCherry reporter infection, fluorescence. Potency, µM (doses to about 36.5 µM), inactives show top-dose activity change, negative = inhibition, most hits filed as inhibitors. 310,000 compounds, 0.63% hits. AID 720579; calls by dose curve; tested in A549 cells; further: potency means the concentration at half of the fitted maximal effect; nearly all actives have a fitted effect of over 35% in size
LmPK inhibitor = inhibitors of Leishmania mexicana pyruvate kinase; Q27686; purified LmPK, Kinase-Glo ATP luminescence, 1 h; Potency, µM (top dose mostly 57.5 µM), without a hit: at the highest dose activity change, negative = inhibition, hits mostly inhibitors; 290,000 compounds, 0.37% hits; AID 1721; further: potency means the concentration at half of the fitted maximal effect
Target sequence (Q27686 whole entry, looked up): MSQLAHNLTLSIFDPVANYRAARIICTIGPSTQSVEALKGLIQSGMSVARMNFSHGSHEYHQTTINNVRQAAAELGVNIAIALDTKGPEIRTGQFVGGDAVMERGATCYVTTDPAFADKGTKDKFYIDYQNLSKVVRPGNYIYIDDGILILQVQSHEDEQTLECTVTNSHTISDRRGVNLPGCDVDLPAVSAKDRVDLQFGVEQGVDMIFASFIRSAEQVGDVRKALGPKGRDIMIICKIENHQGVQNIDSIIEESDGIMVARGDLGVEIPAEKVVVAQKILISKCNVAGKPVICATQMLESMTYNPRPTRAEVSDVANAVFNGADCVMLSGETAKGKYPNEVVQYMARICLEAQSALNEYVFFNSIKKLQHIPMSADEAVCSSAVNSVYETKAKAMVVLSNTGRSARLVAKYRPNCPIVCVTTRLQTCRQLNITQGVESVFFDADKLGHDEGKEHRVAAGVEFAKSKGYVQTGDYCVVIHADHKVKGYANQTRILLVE
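In 50 mM imidazole pH 7.2 with 7 mM MgCl2, LmPK (0.1 nM) turned over PEP (0.5 mM) and ADP (0.1 mM) for 1 h at room temperature. Luciferase read-out of ATP.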
An asterisk follows results filed as active; i = inactive; ? = inconclusive; · = no result shown. Unless noted, the call rests on the fitted dose curve; in most records, active means well fitted curve in the direction sought with a large enough effect; inconclusive means small, poorly fitted or top-dose-only effect, or another doubt; inactive means no such curve, though single readings can be large; an effect the other way counts as inactive or inconclusive. On the % scale 0 is the no-effect control and ±100 the full control effect.

SMILES	VACV Venus inh	Tb PYK inh	HCMV inh	Vaccinia mCherry	LmPK inhibitor
COc1cccc(CNc2ncnc3nc[nH]c23)c1	-25.1%	·	·	-11.7%	·
CCOC(=O)Cn1c2ccccc2c2nc3ccccc3nc21	6.6%	-5.8%	37.0	-1.0%	1.1%
Cc1cc(C)c(NC(=O)CCCN2CCCC2)c(C)c1	9.1%	-1.7%	-67.2*	i	5.0%
O=C1c2cccc3cc([N+](=O)[O-])cc(c23)C(=O)N1CC1CCCO1 (stereo unspecified)	4.5%	0.2%	-63.2*	6.7%	6.1%
CC(=O)Nc1ccc(S(=O)(=O)N2CCCC(C(=O)N3CCN(c4ccccc4)CC3)C2)cc1 (stereo unspecified)	-9.2%	1.0%	-30.9	-6.8%	-0.8%
COc1ccc(OC)c(NC(=O)Cn2cc(C#N)c3cc(Br)ccc32)c1	·	-1.2%	-66.5*	·	5.3%
OCC[C@@H]1C[C@H](O)[C@@H](O)[C@@]2(OCc3cc(C(F)(F)F)ccc32)O1	-20.0%	3.4%	-5.4	-10.9%	·
CCn1c(-c2ccc(Cl)cc2)n[nH]c1=S	·	?	18.4	·	?
COc1ccc(CNC(=O)Nc2nnc([C@H]3C[C@H](O)[C@@H](CO)O3)s2)cc1	2.6%	0.9%	-97.2*	-2.1%	·
COc1ccc(-c2cc(-c3n[nH]c(=S)n3-c3cccc4ccccc34)[nH]n2)cc1	?	-20.9%	20.6	?	1.1%
CC(C)=NOc1cc(NC(=O)CCl)cc([N+](=O)[O-])c1	-26.0%	-11.4%	-83.3*	?	7.0%
CN(Cc1ccno1)Cc1cn(C)nc1-c1ccc(Oc2ccccc2)cc1	-12.0%	-27.5%	-20.0	-9.0%	-0.2%
COc1ccc(S(=O)(=O)NCC(c2ccco2)N2CCc3ccccc3C2)cc1 (stereo unspecified)	-14.7%	1.2%	-94.5*	-13.8%	·
O=C(NC(c1ccc(F)cc1)c1ccc2ccccc2n1)C1CCN(CCOc2ccc(F)cc2)CC1 (stereo unspecified)	10µM*	-3.8%	-0.5	11.2µM*	·
COc1ccccc1-n1c(-c2cccnc2)n[nH]c1=S	-3.4%	?	-36.6	-5.9%	14.1µM*
Cn1c(=O)n(Cc2ccccc2)c(=O)c2c1nc1n2CCCN1C1CCCCC1	-16.3%	-3.0%	-37.6	i	·
COc1ccc(N=C2SC(C(=O)Nc3ccc(C(=O)O)cc3)CC(=O)N2Cc2cccs2)cc1 (stereo unspecified)	-15.2%	0.8%	?	i	3.8%
CCC(C)(C)NC(=O)Nc1cc(Cl)ccc1OC	-27.8%	-6.0%	-61.5*	i	-0.7%
O=C(Nc1ccc(F)cc1)c1cc(S(=O)(=O)N2CCCCC2)cs1	·	-7.3%	-83.7*	·	9.8%
COc1ccc(C(=O)NCC(=O)N2CCN(c3ccc(F)cc3)CC2)cc1	3.5%	-1.0%	-64.0*	-11.4%	4.9%
CCOC(=O)C1(Cc2ccccc2)CCN(Cc2cn[nH]c2-c2ccccc2)CC1	·	3.1%	-77.8*	·	0.2%
CN(C)S(=O)(=O)c1ccc2c(c1)C(=NO)c1cc(S(=O)(=O)N(C)C)ccc1-2	-21.3%	0.1%	-64.4*	-10.9%	1.4%
